Data published in PubChem BioAssay (EPA / NIEHS).
Results filed as inconclusive are left out. Calls of active or inactive are those of the source. The calls were made as follows: active = hit-call score of the fitted dose curve at least 0.9, where 1 is the maximum; inconclusive = response in the unintended direction; inactive = score below 0.9.

target: human Vitamin D Receptor (VDR), VDR (gene 7421) (UniProt P11473); assay: ATG_VDR_TRANS: Attagene TRANS-FACTORIAL HepG2 Assay for human Vitamin D Receptor (VDR) (AID 2283022)
Sequence (P11473 whole entry, looked up, the tested form may be a part): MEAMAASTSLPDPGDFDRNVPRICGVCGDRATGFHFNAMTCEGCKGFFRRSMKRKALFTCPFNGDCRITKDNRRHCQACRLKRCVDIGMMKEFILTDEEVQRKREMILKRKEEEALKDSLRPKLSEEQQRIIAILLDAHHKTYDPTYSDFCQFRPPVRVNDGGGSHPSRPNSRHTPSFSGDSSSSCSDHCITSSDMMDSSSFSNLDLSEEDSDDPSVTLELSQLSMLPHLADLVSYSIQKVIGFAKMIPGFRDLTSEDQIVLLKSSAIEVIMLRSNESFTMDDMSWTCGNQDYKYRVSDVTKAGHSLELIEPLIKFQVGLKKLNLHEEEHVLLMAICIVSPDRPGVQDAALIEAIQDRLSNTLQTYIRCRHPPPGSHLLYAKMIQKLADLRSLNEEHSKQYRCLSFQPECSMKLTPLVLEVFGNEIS
Outline: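 RT-PCR/capillary electrophoresis read-out of reporter mRNA induction in transiently transfected HepG2; 24 h dosing; chimeric NR-Gal4 (TRANS format); gain-of-signal fit against DMSO baseline.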

outcome, inactive:
CCCCCCCCCCCSCC(=O)O
CCCCCCCCCCc1ccccc1
COC(F)(F)C(F)(C(F)(F)F)C(F)(F)F
Cc1ccc(C(C)c2ccc(C)c(C)c2)cc1C
Cc1ccc2c(c1)C(=O)c1ccccc1C2=O
O=S(=O)(O)c1ccccc1C=Cc1ccc(-c2ccc(C=Cc3ccccc3S(=O)(=O)O)cc2)cc1
O=C(O)c1cc(Cl)cc([N+](=O)[O-])c1Cl
CC=CC(F)(F)C(F)(F)C(F)(F)F
O=S(=O)(O)c1ccc2cc(O)c(S(=O)(=O)O)cc2c1
Oc1ccc(Cl)cc1Cc1cc(Cl)ccc1O
CC(C)(C)c1ccc(OC(=O)c2ccccc2O)cc1
CCC(C)OC(=O)c1ccc(O)cc1 (stereo not drawn)
CC(C)=CC1CC(C)CCO1 (stereo not drawn)
COc1ccc([C@@H]2CC(=O)c3c(O)cc(O[C@@H]4O[C@H](CO[C@@H]5O[C@@H](C)[C@H](O)[C@@H](O)[C@H]5O)[C@@H](O)[C@H](O)[C@H]4O)cc3O2)cc1OC
O=S(=O)(O)CC(O)CCl (stereo not drawn)
O=CN1CCCCC1
Nc1ccc(N=Nc2ccccc2)c(N)n1
OCCN(CCO)c1ccccc1
CC(=O)c1ccc2c(c1)CCCC2
CC(=O)[C@@]1(O)CC[C@H]2[C@@H]3C[C@H](C)C4=CC(=O)C=C[C@]4(C)[C@@]3(F)[C@@H](O)C[C@@]21C
O=c1c2ccccc2nnn1CCl
O=S1(=O)OC(c2ccc(O)cc2)(c2ccc(O)cc2)c2ccccc21
O=C(Nc1cccc(C(F)(F)F)c1)c1cc(Br)cc(Br)c1O
CC=CC(=O)N(CC)c1ccccc1C
C=C(C)[C@@H]1CCC2=CCC[C@@H](C)[C@]2(C)C1
CC[C@H]1OC(=O)[C@H](C)[C@@H](O[C@H]2C[C@@](C)(OC)[C@@H](O)[C@H](C)O2)[C@H](C)[C@@H](O[C@@H]2O[C@H](C)C[C@H](N(C)C)[C@H]2O)[C@](C)(O)C[C@@H](C)C(=NOCOCCOC)[C@H](C)[C@@H](O)[C@]1(C)O
Cn1c([N+](=O)[O-])cnc1COC(N)=O
Cc1cc(C)c(C)c(O)c1
CC(=O)Oc1ccc(C(C)=O)cc1
CCOC(=O)CC
CCOC(=O)c1ccc(N(C)C)cc1
Cn1c(=O)[nH]c2ncn(C)c2c1=O
CC(C)(C)c1ccc(N)cc1
